Compound activity deposited in PubChem by National Center for Advancing Translational Sciences (NCATS).
Pf growth 96h: P. falciparum growth inhibition at 96 hour, primary screen for plastid delayed-death inhibitors; P. falciparum luciferase reporter growth, 96 h; Potency, µM (highest dose often 28.7 µM), inactives show at the top dose activity change, negative = inhibition, most hits filed as inhibitors; hit rate 6.9% among 320,000; AID 504834; note: % is set by controls: 0 for no effect and ±100 for the full control effect
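Erythrocytes infected with luciferase-expressing P. falciparum were dispensed at 2% hematocrit and 0.05% parasitemia (final), then incubated with compounds 96 hours at 37 C in 5% CO2. Luminescence after detection reagent addition reported growth.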
NS1 function inh: blocks influenza NS1 protein function. Potency, µM (titrated, usually from 46.1 µM), inactives show at the highest dose activity, positive = more growth. hit rate 0.4% among 270,000. AID 2326; calls by dose curve; note: actives are rising curves; nearly all actives have a fitted effect of over 50% in size
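Read-out: OD600 growth recovery of NS1-expressing budding yeast. Cells grown overnight at 30C in -URA glucose medium, washed, resuspended and diluted 1:100 in 2% galactose assay medium, pH 6.0. Same strain lacking NS1 served as positive control.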
Pf growth 48h: P. falciparum growth inhibition at 48 hours (one generation) | P. falciparum luciferase growth in erythrocytes, 48 h | Potency, µM (series often up to 28.7 µM), for inactives: at the highest dose activity change, negative = inhibition, most hits filed as inhibitors | hit rate 5.9% among 310,000 | AID 504832; note: % is set by controls: 0 for no effect and ±100 for the full control effect
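Here the parasites carry a stable luciferase gene and grow inside erythrocytes in Albumax-based RPMI medium with compound for one erythrocytic cycle. Activity is scored as loss of luminescent signal.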
AMA1-RON2 inh: disrupts binding of P. falciparum AMA1 to RON2. AID 720542. hit rate 0.2% among 360,000. Potency, µM (doses to about 58.2 µM), inactives show at the highest dose activity change, negative = inhibition, actives largely listed as inhibitors. AlphaScreen AMA1-biotinylated RON2 peptide binding;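 note: 0% = vehicle wells and -100% = peptide control; nearly all actives have a fitted effect of over 45% in size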
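AMA1 (3D7) with his tag at 25 nM final met compounds first, then biotinylated RON2 peptide at 25 nM; detection used donor plus acceptor beads, 10 µg/mL apiece, read by AlphaScreen after 30 min at room temperature.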
HCV inhibitor: inhibitors of hepatitis C virus infection. hit rate 3.4% among 340,000. Huh7.5.1 HCVcc-Cre infection, luciferase reporter, 44 h. Potency, µM (doses to about 41.8 µM), without a hit: at the highest dose activity change, negative = inhibition, most hits filed as inhibitors; note: % is set by controls: 0 for no effect and ±100 for the full control effect
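Reporter virus HCVcc-Cre (~0.5 moi) infects cells exposed to compound; seeding density 1,000 cells/well with 4 h settling beforehand. Luminescence, 15 sec read, taken 44 h post-infection following a 15 min RT substrate incubation.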
SARS PLP yeast: blocks SARS-CoV papain-like protease in a yeast assay | Potency, µM (top dose mostly 32.9 µM), without a hit: at the top dose activity, positive = growth rescue, hits mostly activators | hit rate 0.19% among 330,000 | S. cerevisiae expressing SARS-CoV PLpro, growth rescue; calls by dose curve; note: 0% is about no effect; nearly all actives have a fitted effect of over 55% in size
Starred values were filed as active, the others as inactive; u = inconclusive; x = not tested or not shown; [ ] = another dose, or the depositor's remark. Compounds with a hit are over-represented: about 12% of the library has one in this group of screens. Unless noted, calls come from the whole dose curve; as a rule, active = well fitted curve in the direction sought with a large enough effect; inconclusive = small, poorly fitted or top-dose-only effect, or another doubt; inactive = no such curve, though single readings can be large; an effect the other way counts as inactive or inconclusive. Potency is the fitted concentration of half-maximal effect.

SMILES	Pf growth 96h	NS1 function inh	Pf growth 48h	AMA1-RON2 inh	HCV inhibitor	SARS PLP yeast
COc1ccc(C(=O)N2CCCc3ccccc32)cc1	0.26µM*	-19%	-11%	4%	u	-5%
COC(=O)c1ccc(NC(=O)CSc2nc3ccc(N4C(=O)C5C6C=CC(C6)C5C4=O)cc3s2)cc1 (stereo not given)	9.3µM*	u	u	-4%	11µM*	28%
OCCNc1nc(NCc2ccccc2)c2ccccc2n1	12µM*	7%	u	-2%	-26%	-7%
CCn1c(=O)c2[nH]c(SC)nc2n(CC)c1=O	x	x	x	3%	x	x
O=C(CSc1ncn[nH]1)Nc1ccccc1C(=O)O	2.9µM*	-3%	10%	2%	13%	5%
COc1ccc(NC(=O)c2ccccc2C)c(OC)c1	u	-109%	-22%	-2%	x	-1%
CCCCNC(=O)N1c2ccccc2CC1C (stereo not given)	-20%	x	-19%[5.75 µM]	12%	-7%	1%
O=S(=O)(CCN1CCOCC1)c1ccc(OC(F)(F)F)cc1	0%	-4%	17%	3%	-12%	-1%
Cc1nn(-c2ccccc2)c(Cl)c1CN(C(=O)CCl)c1ccc(Cl)cc1	u	-38%	-17%	2%	10µM*	-13%
O=C(Nc1cccc2ccccc12)c1cnsn1	-1%	-3%	18%	3%	9%	0%
O=C(CN1C(=O)NC(Cc2c[nH]c3ccccc23)C1=O)Nc1cccc(S(=O)(=O)N2CCOCC2)c1 (stereo not given)	9.3µM*	1%	u	-1%	0%	-1%
Cc1cc(C)cc(N(CC(=O)O)S(=O)(=O)c2cccnc2)c1	x	-9%	x	x	x	x
